Structures can show the parent of a compound that is named as a salt. ± gives the standard deviation of the averaged measurements.

Our source for the growth values is the supplement of paper PMC9262897, “Low-cost anti-mycobacterial drug discovery using engineered E. coli” (Nature Communications, 2022).

Experiment in all cases: growth (OD600 after 10 h); higher = more growth (less inhibition)
Experiment [1] relates to E. coli TESEC Alr+ wild-type control. The settings on record: compound 0.1 mM; raw OD600 reference: median of DMSO wells 0.241, cell-free background 0.041. Here is the method: (§1)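 TESEC Mtb Alr E. coli, or the Alr+ wild-type control, in 384-well plates with Prestwick library compounds at 0.1 mM and 1% DMSO, across arabinose induction levels of 1E3 to 1E7 nM. Growth is read as OD600 after 10 h at 37 °C in triplicate biological replicates.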

Experiment [2] relates to E. coli TESEC Mtb Alr. Conditions: compound 0.1 mM. Here is the method: as §1
In another experiment the test system is E. coli TESEC Mtb Asd. The settings on record: compound 0.1 mM. Here is the method:
(§2)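 TESEC E. coli strains in which the native enzyme is deleted and replaced by arabinose-inducible Mtb Asd, DapB, CysH or TrpD, each grown in its selective medium. Strains were screened against the Prestwick library at 0.1 mM and 1% DMSO in 384-well format at low and high arabinose induction. Growth is read as OD600 after 10 h in triplicate.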

The subject of a further experiment is E. coli TESEC Mtb DapB. The settings on record: compound 0.1 mM. On the procedure:
as §2

The test system of experiment [3] is E. coli TESEC Alr+ wild-type control. The settings on record: compound 0.1 mM; raw OD600 reference: median of DMSO wells 0.49, cell-free background 0.052. On the procedure:
(§3)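 TESEC Mtb Alr E. coli (ΔaraC ΔtolC ΔentC Δalr ΔdadX, arabinose-inducible Mtb Alr) or the Alr+ wild-type control strain, grown in defined M9-fructose medium without D-alanine in 96-well plates with Prestwick library compounds at 0.1 mM and 1% DMSO. Low Alr induction is 0.1 µM arabinose and high induction is 10 mM arabinose.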

Experiment [4] relates to E. coli TESEC Mtb Alr. Conditions: compound 0.1 mM. Here is the method:
as §3
The source holds these as a separate data set.

Setting [5] is: arabinose 1000 nM, raw OD600 reference: median of DMSO wells 0.294, cell-free background 0.041.
Where [6] appears, read: arabinose 10000 nM, raw OD600 reference: median of DMSO wells 0.264, cell-free background 0.041.
Setting [7] is: arabinose 100000 nM, raw OD600 reference: median of DMSO wells 0.201, cell-free background 0.041.
Where [8] appears, read: arabinose 1000000 nM, raw OD600 reference: median of DMSO wells 0.193, cell-free background 0.041.
Setting [9] is: arabinose 10000000 nM, raw OD600 reference: median of DMSO wells 0.146, cell-free background 0.041.
Setting [10] is: arabinose induction (level): High, raw OD600 reference: median of DMSO wells 0.331, cell-free background 0.041.
Where [11] appears, read: arabinose induction (level): Low, raw OD600 reference: median of DMSO wells 0.417, cell-free background 0.041.
[12] abbreviates: arabinose induction (level): High, raw OD600 reference: median of DMSO wells […], cell-free background 0.041.
[13] abbreviates: arabinose induction (level): Low, raw OD600 reference: median of DMSO wells 0.227, cell-free background 0.041.
Setting [14] is: arabinose 100 nM, raw OD600 reference: median of DMSO wells 0.413, cell-free background 0.052.
The mark [15] stands for this setting: arabinose 10000000 nM, raw OD600 reference: median of DMSO wells […], cell-free background 0.052.

Turning to `Cc1[nH]c(=O)c(C#N)cc1-c1ccncc1` [Milrinone], the growth in experiment [1] is 0.199 ± 0.0031; in the experiment on E. coli TESEC Mtb Alr [2] (setting [5]), 0.27 ± 0.0094; in the experiment on E. coli TESEC Mtb Alr [2] (setting [6]) it was 0.229 ± 0.0033; in the experiment with E. coli TESEC Mtb Alr [2] (setting [7]) it was 0.169 ± 0.018; in the experiment with E. coli TESEC Mtb Alr [2] (setting [8]), 0.136 ± 0.0068; in the experiment with E. coli TESEC Mtb Alr [2] (setting [9]), 0.148 ± 0.0037. The growth with E. coli TESEC Mtb Asd (setting [10]) was 0.304 ± 0.06; in the experiment with E. coli TESEC Mtb Asd (setting [11]) it was 0.329 ± 0.054; in the experiment on E. coli TESEC Mtb DapB (setting [12]), 0.212 ± 0.0044; in the experiment with E. coli TESEC Mtb DapB (setting [13]) it was 0.236 ± 0.014; in experiment [3], 0.636 ± 0.046; in the experiment with E. coli TESEC Mtb Alr [4] (setting [14]), 0.43 ± 0.0055. In the experiment on E. coli TESEC Mtb Alr [4] (setting [15]), this compound yielded a growth of 0.305 ± 0.0071.
`c1ccc(CC2=NCCN2)cc1` [Tolazoline hydrochloride]: the growth is 0.2459 ± 0.0022 in experiment [1]; 0.301 ± 0.018 in the experiment on E. coli TESEC Mtb Alr [2] (setting [5]); 0.253 ± 0.0071 with E. coli TESEC Mtb Alr [2] (setting [6]); 0.191 ± 0.0077 in the experiment with E. coli TESEC Mtb Alr [2] (setting [7]); 0.172 ± 0.0039 with E. coli TESEC Mtb Alr [2] (setting [8]); 0.149 ± 0.0054 with E. coli TESEC Mtb Alr [2] (setting [9]). For the same compound, the growth in the experiment on E. coli TESEC Mtb Asd (setting [10]) was found to be 0.264 ± 0.08; in the experiment on E. coli TESEC Mtb Asd (setting [11]), 0.435 ± 0.036; in the experiment on E. coli TESEC Mtb DapB (setting [12]) it was 0.191 ± 0.017; with E. coli TESEC Mtb DapB (setting [13]), 0.256 ± 0.052; in experiment [3], 0.493 ± 0.064; in the experiment on E. coli TESEC Mtb Alr [4] (setting [14]), 0.413 ± 0.007. Moreover, the growth in the experiment with E. coli TESEC Mtb Alr [4] (setting [15]) stood at 0.364 ± 0.012.
As to `CC(C)(C)NC[C@H](O)c1ccc(O)c(CO)c1` [Levalbuterol hydrochloride], the growth is 0.235 ± 0.005 in experiment [1]; 0.305 ± 0.011 with E. coli TESEC Mtb Alr [2] (setting [5]); 0.273 ± 0.0041 in the experiment with E. coli TESEC Mtb Alr [2] (setting [6]); 0.197 ± 0.0075 in the experiment on E. coli TESEC Mtb Alr [2] (setting [7]); 0.214 ± 0.023 with E. coli TESEC Mtb Alr [2] (setting [8]); 0.141 ± 0.0037 in the experiment with E. coli TESEC Mtb Alr [2] (setting [9]). The growth worked out at 0.242 ± 0.05 in the experiment with E. coli TESEC Mtb Asd (setting [10]); 0.32 ± 0.084 in the experiment with E. coli TESEC Mtb Asd (setting [11]); 0.168 ± 0.033 in the experiment with E. coli TESEC Mtb DapB (setting [12]); 0.179 ± 0.088 in the experiment with E. coli TESEC Mtb DapB (setting [13]); 0.608 ± 0.014 in experiment [3]; 0.4232 ± 0.00093 with E. coli TESEC Mtb Alr [4] (setting [14]). The compound also came in with a growth in the experiment with E. coli TESEC Mtb Alr [4] (setting [15]) of 0.318 ± 0.01.
`CCN(CC)CCNC(=O)c1cc(S(C)(=O)=O)ccc1OC` [Tiapride hydrochloride]: the growth in experiment [1] was found to be 0.249 ± 0.0035; with E. coli TESEC Mtb Alr [2] (setting [5]) it was 0.295 ± 0.01; in the experiment on E. coli TESEC Mtb Alr [2] (setting [6]), 0.263 ± 0.0064; with E. coli TESEC Mtb Alr [2] (setting [7]), 0.213 ± 0.016; with E. coli TESEC Mtb Alr [2] (setting [8]) it was 0.184 ± 0.0024; with E. coli TESEC Mtb Alr [2] (setting [9]) it was 0.149 ± 0.0067. Besides, the growth worked out at 0.295 ± 0.057 with E. coli TESEC Mtb Asd (setting [10]); 0.422 ± 0.045 in the experiment on E. coli TESEC Mtb Asd (setting [11]); 0.183 ± 0.023 in the experiment on E. coli TESEC Mtb DapB (setting [12]); 0.218 ± 0.035 in the experiment on E. coli TESEC Mtb DapB (setting [13]); 0.481 ± 0.087 in experiment [3]; 0.422 ± 0.011 with E. coli TESEC Mtb Alr [4] (setting [14]). In the experiment on E. coli TESEC Mtb Alr [4] (setting [15]), this compound showed a growth of 0.361 ± 0.013.
